# Data published in PubChem BioAssay (NCATS).
# Results filed as inconclusive are left out. A call without a number means that no potency is given here. Values without a mark were called inactive. Calls of active or inactive are those of the source. Calls follow the shape of the dose curve; as a rule, active = well fitted curve in the direction sought with a large enough effect; inconclusive = small, poorly fitted or top-dose-only effect, or another doubt; inactive = no such curve, though single readings can be large; an effect the other way counts as inactive or inconclusive.
# Tests used:
# [1] = target: Cytochrome P450 3A7 (Homo sapiens) (UniProt P24462); assay: Cytochrome P450 family 3 subfamily A member 7 (CYP3A7) small molecule antagonists: luciferase biochemical qHTS assay (AID 1963596); also: nearly all actives have a fitted effect of over 40% in size; also: potency is read from the fitted curve at half-maximal effect
# Cytochrome P450 3A7 (Homo sapiens), sequence (P24462 whole entry, looked up): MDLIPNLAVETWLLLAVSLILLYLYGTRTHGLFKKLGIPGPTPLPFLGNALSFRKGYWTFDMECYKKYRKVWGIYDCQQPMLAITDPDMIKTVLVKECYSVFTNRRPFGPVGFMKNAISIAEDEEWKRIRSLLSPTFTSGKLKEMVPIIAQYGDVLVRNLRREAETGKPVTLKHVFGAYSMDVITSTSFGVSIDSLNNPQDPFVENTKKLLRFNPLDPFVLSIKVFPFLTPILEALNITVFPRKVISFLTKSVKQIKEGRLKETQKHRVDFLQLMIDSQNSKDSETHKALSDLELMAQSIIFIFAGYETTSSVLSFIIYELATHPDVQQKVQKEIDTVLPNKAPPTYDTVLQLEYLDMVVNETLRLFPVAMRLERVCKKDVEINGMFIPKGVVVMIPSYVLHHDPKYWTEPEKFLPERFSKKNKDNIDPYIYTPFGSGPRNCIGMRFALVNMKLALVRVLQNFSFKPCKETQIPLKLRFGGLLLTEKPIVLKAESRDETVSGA
# Procedure, shortened: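 Recombinant CYP3A7 P450-Glo luminescent assay: enzyme-proluciferin substrate mix preincubated with compound 10 min at room temperature, reaction started with NADPH regeneration system for 1 h. Luciferin detected by luminescence; ketoconazole as positive control.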
# [2] = Viability qHTS for spleen associated tyrosine kinase inhibitor (SYKi) drug resistant MV4-11 cells (AID 1963824); also: nearly all actives have a fitted effect of over 35% in size; also: potency is read from the fitted curve at half-maximal effect
# Procedure, shortened: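 CellTiter-Glo luminescence, read 10 min after reagent addition, reports viability after a 72 hr compound exposure. Cells are an MV4-11 line made resistant to SYK inhibition, seeded at 500 per well onto compound-containing plates.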
# [3] = Cellular viability qHTS for adrenocortical cancer (ACC) cell line SW-13 (AID 1963989); conditions: SW-13 ACC cells viability, CellTiter-Glo, 48 h; activity (max response): hits give low values;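 also: cells grown in serum-free medium with ITS supplement; nearly all actives have a fitted effect of over 65% in size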
# Procedure, shortened: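 Here, serum-free SW-13 cultures were dosed up to 46 uM. Following 48 h, ATP-dependent luminescence (CellTiter-Glo) reported viable cells, and logistic modeling produced IC50 values.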
# [4] = Cellular viability qHTS for adrenocortical cancer (ACC) cell line NCI-H295R (AID 1963990); also: nearly all actives have a fitted effect of over 60% in size
# Procedure, shortened: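 Viability of NCI-H295R after 48 h of treatment (final up to 46 uM) measured through cellular ATP luminescence.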
# [5] = Quantitative highthroughput screen to assess conditional lethalithy of NOMO1 cells grown in RPMI1640 with untreated serum (RPMI+s) (AID 1963876); also: nearly all actives have a fitted effect of over 35% in size
# Procedure, shortened: (§1)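 Each medium arm—HPLM with 10% dialyzed FBS, or RPMI1640 with 5 mM glucose and 10% untreated or dialyzed FBS—was screened against an 11-point, 3-fold compound titration for 48 h at 37 °C, with CellTiter-Glo luminescence as endpoint.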
# [6] = Quantitative highthroughput screen to assess conditional lethalithy of NOMO1 cells grown in RPMI1640 with dialyzed fetal bovine serum (RPMI+ds) (AID 1963877); also: series mostly up to about 46 µM; nearly all actives have a fitted effect of over 30% in size
# Procedure, shortened: as §1
# [7] = Quantitative highthroughput screen to assess conditional lethalithy of NOMO1 cells grown in Human Plasma-Like Medium with dialyzed fetal bovine serum (HPLM+ds) (AID 1963878); also: nearly all actives have a fitted effect of over 35% in size
# Procedure, shortened: as §1
# [8] = Quantitative highthroughput screen to assess conditional lethalithy of P12 Ichikawa cells grown in Human Plasma-Like Medium with dialyzed fetal bovine serum (HPLM+ds) (AID 1963879); conditions: Potency: viability; also: series mostly up to about 46 µM; nearly all actives have a fitted effect of over 35% in size
# Procedure, shortened: as §1
# [9] = Quantitative highthroughput screen to assess conditional lethalithy of P12 Ichikawa cells grown in RPMI1640 with dialyzed fetal bovine serum (RPMI+ds) (AID 1963880); conditions: Potency: P12-Ichikawa viability; also: nearly all actives have a fitted effect of over 35% in size
# Procedure, shortened: as §1
# [10] = Quantitative highthroughput screen to assess conditional lethalithy of P12 Ichikawa cells grown in RPMI1640 with untreated serum (RPMI+s) (AID 1963881); conditions: Potency: viability
# Procedure, shortened: as §1
# [11] = Quantitative highthroughput screen to assess conditional lethalithy of SEM cells grown in Human Plasma-Like Medium with dialyzed fetal bovine serum (HPLM+ds) (AID 1963882)
# Procedure, shortened: as §1
# [12] = Quantitative highthroughput screen to assess conditional lethalithy of SEM cells grown in RPMI1640 with dialyzed fetal bovine serum (RPMI+ds) (AID 1963884)
# Procedure, shortened: as §1
smiles,measurement,setting,value
CCN(CC)C(=O)C1CN2CCc3cc(OC)c(OC)cc3C2CC1OC(C)=O (stereo not drawn),Potency,[1],inactive
same,Potency,[2],inactive
same,activity (max response),[3],-2.45%
same,Potency,[4],inactive
CC(=O)c1ccc(OCC(=O)N2CCCCC2)cc1,Potency,[1],inactive
same,Potency,[2],inactive
same,activity (max response),[3],7.54%
same,Potency,[4],inactive
CO/N=C(/C(=O)N[C@@H]1C(=O)N2C(C(=O)[O-])=C(C[n+]3ccn4ncccc43)CS[C@H]12)c1nsc(N)n1,Potency,[1],inactive
same,Potency,[2],inactive
same,activity (max response),[3],-7.2%
same,Potency,[4],inactive
OCCc1ccccc1,Potency,[1],inactive
same,Potency,[2],inactive
same,activity (max response),[3],10.1%
same,Potency,[4],inactive
NS(=O)(=O)c1ccc(N2CCCCS2(=O)=O)cc1,Potency,[1],inactive
same,Potency,[2],inactive
same,Potency,[4],inactive
CC1(C)CO[C@@H](CC(=O)O)CN1,Potency,[1],inactive
same,Potency,[2],inactive
same,activity (max response),[3],8.37%
same,Potency,[4],inactive
CCNC(=O)Nc1ccc(Oc2ncnc(N)c2C=NOC)cc1Cl,Potency,[1],inactive
same,Potency,[5],inactive
same,Potency,[6],inactive
same,Potency,[7],inactive
same,Potency,[8],inactive
same,Potency,[9],inactive
same,Potency,[10],inactive
same,Potency,[11],1.05 µM (active)
same,Potency,[12],0.935 µM (active)
Cc1c(C(N)=O)cc([N+](=O)[O-])cc1[N+](=O)[O-],Potency,[1],inactive
same,Potency,[2],inactive
same,Potency,[4],inactive
COc1ccc(C(Cl)=C(c2ccc(OC)cc2)c2ccc(OC)cc2)cc1,Potency,[1],inactive
same,Potency,[2],inactive
same,Potency,[4],inactive
Nc1ncn([C@@H]2O[C@H](CO)[C@@H](O)[C@H]2O)c(=O)n1,Potency,[1],inactive
same,Potency,[2],1.66 µM (active)
same,Potency,[4],inactive
CN(C)CCN(Cc1ccccc1)c1ccccn1,Potency,[1],6.92 µM (active)
same,activity (max response),[3],-3.06%
